Reference: the supplement of paper PMC13380429
Values without a mark were called inactive.

Test system: Vero E6 infected with SARS-CoV-2
Test: inhibition of SARS-CoV-2 cytopathic effect; higher = more antiviral protection, active = above 15
Conditions: 48 h

Compound | inhibition of SARS-CoV-2 cytopathic effect (1 nM) | inhibition of SARS-CoV-2 cytopathic effect (8.33 nM) | inhibition of SARS-CoV-2 cytopathic effect (100 nM) | inhibition of SARS-CoV-2 cytopathic effect (833.33 nM) | inhibition of SARS-CoV-2 cytopathic effect (10000 nM)
C[C@H](O)[C@H](O)[C@H]1CNc2nc(N)[nH]c(=O)c2N1 [sapropterin] | -2.03% | 2.62% | 1% | 0.55% | -1.44%
COc1cc(OC)c(OC)cc1C=O [asaraldehyde] | -1.46% | -1.92% | -1.24% | -1.97% | 0.07%
CC(C)(C)n1nc(-c2cccc3ccccc23)c2c(N)ncnc21 [1-naphthyl-PP1] | 0.05% | 1.77% | 1.73% | 1.24% | -4.31%
CCc1cccc(N(C)C(=N)Nc2cccc3ccccc23)c1 [aptiganel] | 1.52% | 1.91% | 1.39% | -2.33% | -4.82%
FC(F)(F)c1ccc(CNc2ccc(Cc3c[nH]c4ncccc34)cn2)cc1 | 3.02% | 0.15% | 0.15% | -0.39% | -1.01%
CCCNC(=O)Nc1ccc(Oc2ncnc3cc(OC)c(OC)cc23)cc1Cl | 0.58% | 0.62% | 1.2% | 0.47% | -2.74%
C[C@]12CC[C@@H]3c4ccc(OC(=O)N(CCCl)CCCl)cc4CC[C@H]3[C@@H]1CC[C@@H]2OP(=O)(O)O [estramustine-phosphate] | -1.79% | 0.03% | -0.34% | -1.57% | -2.26%
Cn1c(NC[C@@H](N)Cc2ccccc2)nc(-c2ccncc2)c(-c2ccc3ccccc3c2)c1=O | -0.22% | 0.05% | -0.08% | 2.09% | 32.9% (active)
CCC1(c2ccc(N)cc2)CCC(=O)NC1=O (stereo not given) [aminoglutethimide] | -0.9% | 2.8% | 3.28% | 2.95% | 2.93%
CC(C(=O)O)c1ccc(CC2CCCC2=O)cc1 (stereo not given) [loxoprofen] | 0.21% | 3.24% | 2.9% | 0.82% | 2.16%
N#C[C@@H]1C[C@@H]2C[C@@H]2N1C(=O)[C@@H](N)C12CC3CC(CC(O)(C3)C1)C2 | -1.01% | -0.66% | 0.62% | 0.34% | 2.08%
CC(Cc1cccc(C(F)(F)F)c1)NCCOC(=O)c1ccccc1 (stereo not given) [benfluorex] | 0.5% | 0.35% | -0.24% | -1.03% | 0.26%
COc1ccc2[nH]c(I)c(CCNC(C)=O)c2c1 [2-iodomelatonin] | 3.34% | 4.46% | 0.99% | 0.89% | 0.94%
C[C@@H](NCCCc1cccc(C(F)(F)F)c1)c1cccc2ccccc12 [cinacalcet] | 1.8% | 2.9% | 0.77% | -2.27% | -3.52%
CNCCn1c(=O)c2cc(OC)c(OC)cc2c2cnc3cc4c(cc3c21)OCO4 | 3.31% | 1.57% | -1.27% | -9.93% | -15.7%
C[C@@H](O)[C@H]1C(=O)N2C(C(=O)O)=C(S[C@@H]3CN[C@H](CNS(N)(=O)=O)C3)[C@H](C)[C@H]12 [doripenem] | -0.14% | 0.27% | -2.53% | -0.35% | 0.46%
NC(CO)C(=O)NNCc1ccc(O)c(O)c1O (stereo not given) [benserazide] | -1.48% | 3.19% | 2.6% | -3.13% | -4.67%
Cc1ccc2c(c1CCC(=O)O)CC[C@@H](NS(=O)(=O)c1ccc(Cl)cc1)C2 [terutroban] | -4.39% | -2.46% | -5.1% | -1.42% | 0.09%
CCN(CC)CCOc1ccc(Cc2ccccc2)cc1 | -2.21% | -0.5% | -4.41% | 0.19% | -0.76%
O[C@@H]1[C@H](O)[C@@H](CCl)O[C@H]1n1cnc2c(NC3CC4CCC3C4)ncnc21 (mixture of isomers) [5'-chloro-5'-deoxy-ENBA-(+/-)] | -4.47% | -2.02% | 0.3% | 3.77% | -3.73%
